IL-1B inflam inh = qHTS for Inhibitors of Inflammasome Signaling: IL-1-beta AlphaLISA Primary Screen; AID 743279, 2014; 360,000 compounds, 4.7% hits; activity change, % at 57.5 µM; THP-1 LPS/ATP IL-1B secretion, AlphaLISA, 16 h; stronger effect = lower value; in the data active = activity change below about -50%; inconclusive = mostly about -30% to -49%; also: % is scaled to controls: 0 for no effect and ±100 for the full control effect
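Secreted IL-1B measured by AlphaLISA bead assay after 16 h compound exposure of THP-1 cells; compounds (final up to 57.5 uM) added 1 h before LPS (250 ng/mL) and ATP (1.25 mM) stimulation; lower signal means less secretion.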
Vif-A3F inh = qHTS for Inhibitors of Vif-A3F Interactions: qHTS; AID 602313, 2012; Potency, µM (titrated, usually from 46.1 µM), inactives show at the highest dose activity, negative = active; HeLa A3F-eYFP + Vif (tagged APOBEC3F with the HIV-1 protein that degrades it), YFP fluorescence increase; 390,000 compounds, 0.2% hits; also: potency is read from the fitted curve at half-maximal effect; % of control where 0% means no effect; nearly all actives have a fitted effect of over 65% in size
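Fluorescence increase (Ex 488/Em 500-530) after overnight compound treatment at 37 deg C flags inhibition of Vif-driven A3F-eYFP loss in stable HeLa A3F-eYFP/Vif cells seeded overnight beforehand.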
MCF10A rerep = A quantitative high throughput screen for small molecules that induce DNA re-replication in MCF 10a normal breast cells; MCF 10A DNA re-replication, Hoechst nuclear intensity, 48 h; Potency, µM (series often up to 46.1 µM), without a hit: at the top dose activity, positive = re-replication, most hits filed as activators; 350,000 compounds, 2.9% hits; also: potency is read from the fitted curve at half-maximal effect; % of control where 0% means no effect; nearly all actives have a fitted effect of over 50% in size
SW480 rerep = A quantitative high throughput screen for small molecules that induce DNA re-replication in SW480 colon adenocarcinoma cells; SW480 DNA re-replication, Hoechst DNA content imaging, 48 h; Potency, µM (doses to about 46.1 µM), for inactives: at the top dose re-replication activation, hits mostly activators; 340,000 compounds, 1.8% hits; AID 624297, 2012; also: potency is read from the fitted curve at half-maximal effect; % of control where 0% means no effect; nearly all actives have a fitted effect of over 55% in size
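Readout is total intensity of Hoechst-stained nuclei, excited at 405 nm and collected at 500-530 nm. Compound treatment lasted 48 hr at 37 C in 5% CO2 before staining.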
Giardia kill = Small Molecules that selectively kill Giardia lamblia: qHTS | Giardia lamblia trophozoite viability | activity change, % at 7.66 µM, hits read low | 340,000 compounds, 0.15% hits; in the data active = activity change below about -80%; inconclusive = between about -30% and that limit;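 also: parasites exposed to compound for two days anaerobically before the ATP read; % is scaled to controls: 0 for no effect and ±100 for the full control effect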
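Killing of trophozoites was scored by loss of ATP luminescence after a 48 hrs anaerobic exposure to compounds at 37 deg C, using 100 cells per well.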
Vif-A3G inh = qHTS for Inhibitors of Vif-A3G Interactions: qHTS. Potency, µM (series often up to 46.1 µM), without a hit: at the highest dose activity, negative = active, hits mostly inhibitors. 410,000 compounds, 0.076% hits. AID 602310, 2012. HeLa A3G-eYFP + Vif (tagged APOBEC3G with the HIV-1 protein that degrades it), YFP fluorescence, overnight. DNA dC->dU-editing enzyme APOBEC-3G (Homo sapiens), Q9HC16; also: potency is read from the fitted curve at half-maximal effect; % is scaled to controls: 0 for no effect and ±100 for the full control effect; nearly all actives have a fitted effect of over 60% in size
Target sequence (Q9HC16 whole entry, looked up): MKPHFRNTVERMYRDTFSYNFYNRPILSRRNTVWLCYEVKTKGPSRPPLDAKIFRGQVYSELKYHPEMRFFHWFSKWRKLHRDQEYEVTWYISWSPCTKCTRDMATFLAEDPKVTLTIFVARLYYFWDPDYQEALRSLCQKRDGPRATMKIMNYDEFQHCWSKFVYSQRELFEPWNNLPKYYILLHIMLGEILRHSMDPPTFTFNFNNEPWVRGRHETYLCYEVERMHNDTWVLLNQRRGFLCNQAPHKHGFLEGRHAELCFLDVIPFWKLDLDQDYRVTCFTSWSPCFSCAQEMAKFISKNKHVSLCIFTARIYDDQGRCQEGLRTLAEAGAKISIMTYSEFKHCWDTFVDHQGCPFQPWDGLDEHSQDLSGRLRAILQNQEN
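HeLa cells stably expressing Vif and C-terminally eYFP-tagged A3G, seeded overnight at 37 deg C, then exposed to compound by pintool overnight at 37 deg C. Rise in yellow fluorescence (Ex 488/Em 500-530, Acumen) marks blocked Vif-driven A3G degradation.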
An asterisk follows results filed as active; i = inactive; ? = inconclusive; / = no result shown; [ ] = remark or other dose. Hits are enriched below; roughly 6.9% of the tested compounds scored in any of these assays. Unless noted, calls follow the shape of the dose curve; as a rule, active = well fitted curve in the direction sought with a large enough effect; inconclusive = small, poorly fitted or top-dose-only effect, or another doubt; inactive = no such curve, though single readings can be large; an effect the other way counts as inactive or inconclusive.

SMILES	IL-1B inflam inh	Vif-A3F inh	MCF10A rerep	SW480 rerep	Giardia kill	Vif-A3G inh
CCN(CC)c1ccc(C2NC(=O)c3ccccc3N2)cc1 (centres undefined)	39	-11%	5.8µM*	10µM*	-86*	?
O=C(N/N=C/C=C\c1ccccc1[N+](=O)[O-])c1ccco1	-23	7%	?	26µM*	6	0%
Cc1ccc(SC2=NS(=O)(=O)c3ccccc32)c(C)c1	/	/	/	/	-23	-3%
Cn1c(=O)c([N+](=O)[O-])c(-n2ccnc2)c2ccccc21	-101*	?	?	?	9	-20%
Cc1ccccc1Nc1nc(N)nc(CSc2nc3ccccc3c(=O)n2C)n1	-53*	-12%	?	9%	-16	-19%
CCc1ccc(S(=O)(=O)c2cn(Cc3ccccc3)c3cc(N4CCCC4)c(F)cc3c2=O)cc1	/	0%	/	/	/	2%
O=C(OCc1nnc(-c2ccccc2)o1)c1cc(S(=O)(=O)N2CCOCC2)c(Cl)cc1Cl	-101*	2%	7%	-2%	-4	4%
COc1ccc(C(=O)/C=C/c2ccccc2OC)c(OC(=O)c2ccc([N+](=O)[O-])cc2)c1	-97*	-5%	?	?	10	?
Cc1c(Cl)cccc1NC(=O)Nc1nnc(N(C)C2CCCCC2)s1	/	-6%	/	/	/	2%
O=C(O)c1ccc(COc2ccc3ccccc3c2/C=C2/NC(=O)N(Cc3ccc(F)cc3)C2=O)cc1	?	5%	18µM*	?	-20	-14%
CCCCC(=O)N/N=C/c1ccc(-c2ccc([N+](=O)[O-])cc2)o1	-21	-2%	0%	11%	-2	-3%
COC(=O)c1[nH]c2c(c1C)C(=O)CC(c1cccc(OC)c1)C2 (centres undefined)	5	-10%	?	0.73µM*	-4	?
Clc1ncnc2scc(C3COc4ccccc4O3)c12 (centres undefined)	-55*	-2%	?	?	12	5%
COc1ccc(NC(=O)c2cc(-c3cc(F)ccc3OCC3CCCO3)n[nH]2)c(C)c1 (centres undefined)	-66*	/	/	/	/	-3%
Cc1ccc(C2NC(c3ccc4c(c3)OCO4)=CC(c3cc(Br)ccc3O)N2)cc1 (centres undefined)	/	/	/	/	10	-22%
CCN(CC)C(=O)C1CCCN(c2ncnc3c2cnn3-c2ccc(Cl)cc2)C1 (centres undefined)	-54*	4%	15%	-6%	-4	-10%
CCSc1nnc(NC(=O)c2nc(-c3ccccc3)n(-c3ccccc3)n2)s1	-14	-10%	10µM*	-9%	-15	1%
CCN(CC)c1ccc(N=C2C=CC(=O)C=C2NC(C)=O)cc1	-72*	?	16%	?	-6	-12%
Cc1ccc(NC(=O)Nc2nnc(N3CCCC3)s2)cc1C	/	0%	/	/	/	0%
CCOc1ccccc1CNCc1c(C(=O)O)c(C)n(Cc2ccc(Cl)cc2)c1C	/	-4%	/	/	/	2%
O=C(Cn1cc(S(=O)(=O)N2CCN(c3ccccc3F)CC2)c2ccccc2c1=O)Nc1cccc(C(F)(F)F)c1	/	-4%	/	/	/	-4%
C=C1C=C(C)n2ncc(C(=O)Nc3cccc4cnccc34)c2N1	/	/	/	/	/	1%
NC(=O)CN(c1ccccc1)C1SC(=O)N(Cc2ccccc2)C1=O (centres undefined)	10	-11%	-4%	-5%	4	0%
CC1=NOC2(C1)N(C)c1ccccc1C2(C)C (centres undefined)	0	-7%	-6%	-3%	1	2%
Cc1ccc(CNC(=O)c2nn(-c3ccc(Cl)cc3)nc2CO)cc1	/	-6%	/	/	/	-7%
SMILES	IL-1B inflam inh	Vif-A3F inh	MCF10A rerep	SW480 rerep	Giardia kill	Vif-A3G inh
CCN(C(=O)CCNC(=O)Cn1cnc2ccccc2c1=O)c1cc(OC)ccc1OC	/	-4%	/	/	/	-6%
Cc1ccc(NC2=C(Cl)C(=O)OC2OC(=O)c2ccccc2)c(C)c1 (centres undefined)	?	-2%	?	?	9	4%
Cc1ccc(C(=O)N/C(=C\c2ccc(Cl)cc2)C(=O)NC2CCCCC2)cc1	/	?	/	/	/	2%
Cc1ccc(NC(=O)c2ccc(CN3CCc4ccccc4C3)cc2)cc1	?	5%	?	-2%	10	2%
CSc1ccccc1NC(=O)CSCc1nc2sc(C)c(C)c2c(=O)[nH]1	45	-30%	2.3µM*	-26%	-3	-9%
CNC(=O)Nc1cc(C)nn1C	15	-20%	-5%	23µM*	-24	5%
O=C(C1=C(O)C(=O)N(CC2CCCO2)C1c1ccccc1F)c1ccco1 (centres undefined)	-94*	2%	-1%	-1%	-24	-1%
CC(C)CCOc1ccccc1C(N)=O	19	1%	17%	-3%	4	0%
CC1(C)CC(N(Cc2ccc(F)cc2)C(=O)c2ccc(F)cc2)CCO1 (centres undefined)	-14	6%	15%	-11%	-9	1%
FC(F)(F)c1cccc(CNC(=S)Nc2ccccc2)c1	-79*	-5%	0%	?	-6	2%
COc1ccc(NC(=O)CN2C(=O)CC(c3ccc(C)c(C)c3)=Nc3ccccc32)cc1OC	/	6%	/	/	/	-2%
O=[N+]([O-])c1ccc(Nc2ccc3ccccc3c2)nc1	-5	0%	5%	1%	-4	-3%
Cc1cccc(-n2cc(-c3ccccc3)c3c(=O)[nH]cnc32)c1	-88*	-5%	22%	-8%	14	0%
CCN1CCN(CCCOc2ccc(-c3ccccc3)cc2)CC1	-56*	7%	-3%	5%	-8	1%
Nc1cccc(-c2nc3cc(S(=O)(=O)c4ccc5oc(-c6cccc(N)c6)nc5c4)ccc3o2)c1	-1	?	?	6.5µM*	-7	-14%
Cc1ccc2nc(SCC(=O)c3c[nH]c4ccccc34)[nH]c2c1	-19	?	?	-39%	12	?
CCn1nc(C)cc1C(=O)OCC(=O)c1ccc(Cl)cc1	6	1%	1%	-3%	?	4%
Cc1ccc(NNC(=O)C(O)(c2cccc(C(F)(F)F)c2)c2cccc(C(F)(F)F)c2)cc1	-97*	7%	12µM*	?	-10	-9%
C=CC(=O)Nc1cccc(CN2C(=O)N(c3cc(OC)cc(OC)c3)Cc3cnc(NCCCCN(CC)CC)nc32)c1	-60*	4%	?	1%	-16	5%

Assay outcomes: PubChem BioAssay, National Center for Advancing Translational Sciences (NCATS)
